In all, about 20,000 compounds went through this assay and about 85 (0.4%) were called active.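 The calls were made as follows: active = cell survival signal 2 SD away from solvent-only control wells, confirmed on one or two retests; inactive = the rest.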 The full list was thinned out, with actives kept by preference.
Test: compounds reducing fatty acid uptake into lipids – ZR-82 cells, Enamine library, screen 3, primary screen (AID 1347385);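 also: 3 h compound exposure then viability read about one day after UV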
Settings: ZR-82 CHO cells, pyrene fatty acid UV survival, CellTiter Blue, peroxisome-deficient CHO-K1 mutant line, plus DGAT-1, DGAT-2 and ACAT inhibitors; at 10 µM unless noted

Row | Structure (SMILES) | outcome
1 | O=C1NC(c2ccc3c(c2)OCO3)C(C(=O)c2ccccc2)C(O)(C(F)(F)F)N1 (stereo not drawn) | inactive
2 | Clc1ccccc1C1Oc2ccccc2C2CC(c3ccc4c(c3)OCCO4)=NN21 (stereo not drawn) | inactive
3 | O=C1CCC(C(=O)OCC(=O)c2ccc(Br)s2)=NN1 | inactive
4 | O=C(COc1ncnc2sc3c(c12)CCC3)c1ccc(Cl)s1 | inactive
5 | NC(=O)NCCCC(=O)O | inactive
6 | Cc1sc2ncnc(SCC(=O)c3c(N)n(CC(C)C)c(=O)n(C)c3=O)c2c1C | inactive
7 | CCOC(=O)c1c(C)[nH]c(C(=O)OCC(=O)C(C)(C)C)c1C | inactive
8 | Cn1/c(=N/N=C/C(Cl)=C/c2ccccc2)sc2ccccc21 | inactive [setting not given]
9 | CCN(CC)c1ccc([P+](CC)(c2ccc(N(CC)CC)cc2)c2ccc(N(CC)CC)cc2)cc1 | inactive
10 | Ic1ccc2c(c1)Cc1ccccc1-2 | inactive
11 | Brc1ccccc1C1N=C(c2ccccc2)NO1 (stereo not drawn) | inactive
12 | O=[N+]([O-])c1ccc2[nH]c(O)c(N=Nc3ccc(C(F)(F)F)cc3[N+](=O)[O-])c2c1 | inactive
13 | Cc1ccc(C2=Nn3cc(-c4ccccc4)nc3SC2)cc1 | inactive
14 | CC1=C(C(C)C)Nc2nnnn2C1c1ccc(Br)cc1 (stereo not drawn) | inactive
15 | Oc1ccc(-c2onc3ccc(Cl)cc23)cc1 | inactive
16 | NC1=NC(=O)/C(=C\c2ccc3c(c2)OCO3)S1 | inactive
17 | CCOC(=O)/C(=C\c1ccc(C)s1)c1nc2sc(C)c(C)c2c(=O)[nH]1 | inactive
18 | Clc1cc(Cl)c(N/N=C/c2cn(-c3ccccc3)nc2-c2cc3ccccc3o2)c(Cl)c1 | inactive [setting not given]
19 | O=C(CN1C(=O)NC2(CCCC2)C1=O)NC1CCSc2ccc(F)cc21 (stereo not drawn) | inactive
20 | FC(F)Oc1ccc(Cl)c(C2Nc3ccccc3-c3nc4ccccc4n32)c1 (stereo not drawn) | inactive
21 | O=c1/c(=C/c2ccc(F)cc2)sc2n1CCN=2 | inactive
22 | CC(C)=CCC/C(C)=C/C=N/Nc1ccc([N+](=O)[O-])cc1 | inactive [setting not given]
23 | CC(C)NC(=S)NN=C1CCCCCCCCCCC1 | inactive

Source: PubChem BioAssay AID1347385 (Zoeller Lab, School of Medicine, Boston University, 2020)
